Screening data as filed in PubChem BioAssay.
KB-V1 MDR tox: kills drug-selected multidrug resistant KB-V1 cells; actives 3.4% (n = 400,000); KB-V1 MDR cells viability, CellTiter-Glo, 72 h; Potency, µM (top dose mostly 46.1 µM), usual class: cytotoxic; AID 1347076; note: nearly all actives have a fitted effect of over 60% in size
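Compound-treated KB-V1 multidrug-resistant cells, 72 h, 37 degrees C; viability by CellTiter-Glo. Fitted qHTS curves give the values.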
SW480 rerep: inducers of DNA re-replication in SW480 colon cancer cells. SW480 DNA re-replication, Hoechst DNA content imaging, 48 h. Potency, µM (doses to about 46.1 µM), usual class: activators. actives 1.8% (n = 340,000); note: nearly all actives have a fitted effect of over 55% in size
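Hoechst fluorescence of nuclei (405 nm excitation, 500-530 nm emission) measured by plate-scanning imager after 48 hr compound exposure at 37 C; re-replication scored as increased number of nuclei with elevated intensity.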
Giardia kill: Giardia lamblia killing; actives 0.15% (n = 340,000); AID 540267; Giardia lamblia trophozoite viability; activity change, % at 7.66 µM, hits read low; in the data active = activity change below about -80%; inconclusive = between about -30% and that limit;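 note: parasites exposed to compound for two days anaerobically before the ATP read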
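Luminescence from cellular ATP indicates surviving trophozoites (100 cells/well) following 48 hrs anaerobic compound treatment at 37 deg C; signal develops 15-30 min at room temperature.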
KB-3-1 tox: kills parental KB-3-1 adenocarcinoma cells | KB-3-1 viability, CellTiter-Glo ATP luminescence, 72 h | Potency, µM (top dose mostly 46.1 µM), usual class: cytotoxic | actives 1.4% (n = 400,000) | AID 1347075; note: nearly all actives have a fitted effect of over 60% in size
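Cytotoxicity in the drug-sensitive parental line KB-3-1 was scored as loss of CellTiter-Glo luminescence following 72 h incubation with compound. Values come from curve fitting of normalized concentration-response data.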
ASM inhibitor: human S-ASM enzyme inhibition | placental ASM, HMU-PC fluorogenic substrate, 60 min | Potency, µM (titrated, usually from 57.5 µM), usual class: inhibitors | actives 0.006% (n = 340,000) | AID 504937
Target sequence (P17405 47-631 limits assumed): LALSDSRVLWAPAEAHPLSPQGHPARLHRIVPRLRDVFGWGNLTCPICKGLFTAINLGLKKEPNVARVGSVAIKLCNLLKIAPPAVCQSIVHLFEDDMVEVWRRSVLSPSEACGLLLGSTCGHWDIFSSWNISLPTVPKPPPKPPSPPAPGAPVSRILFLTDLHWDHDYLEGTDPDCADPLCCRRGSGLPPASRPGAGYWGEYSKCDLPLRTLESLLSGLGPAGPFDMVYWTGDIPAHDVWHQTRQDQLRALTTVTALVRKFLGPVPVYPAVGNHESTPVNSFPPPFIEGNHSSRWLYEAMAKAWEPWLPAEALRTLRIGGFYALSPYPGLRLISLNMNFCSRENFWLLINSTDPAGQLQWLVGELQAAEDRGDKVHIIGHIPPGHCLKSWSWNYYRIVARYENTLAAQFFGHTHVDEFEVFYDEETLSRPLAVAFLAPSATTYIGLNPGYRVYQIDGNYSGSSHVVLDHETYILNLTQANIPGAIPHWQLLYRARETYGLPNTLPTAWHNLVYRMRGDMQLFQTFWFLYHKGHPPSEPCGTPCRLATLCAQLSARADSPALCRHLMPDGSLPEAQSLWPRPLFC
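HMU-PC0 cleavage (9 uM final) by human placental ASM, 60 min at 37 °C following 10 min compound exposure at RT; stopped at pH 10, fluorescence Ex 386/Em 447 nm.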
MCF10A rereplic: DNA re-replication induction in MCF 10a cells; actives 2.9% (n = 350,000); AID 624296; Potency, µM (top dose mostly 46.1 µM), usual class: activators; MCF 10A DNA re-replication, Hoechst nuclear intensity, 48 h; note: nearly all actives have a fitted effect of over 50% in size
A number is an active result; - = inactive; ? = inconclusive; . = no result shown; ! = a repeat was not active. Only some compounds are listed: those with a hit (about 6.9% of all), similar ones and a draw of the others. Unless noted, calls come from the whole dose curve; as a rule, active = well fitted curve in the direction sought with a large enough effect; inconclusive = small, poorly fitted or top-dose-only effect, or another doubt; inactive = no such curve, though single readings can be large; an effect the other way counts as inactive or inconclusive.

SMILES	KB-V1 MDR tox	SW480 rerep	Giardia kill	KB-3-1 tox	ASM inhibitor	MCF10A rereplic
COc1ccc(S(=O)(=O)Nc2cccc(-c3ccc(N4CCCC4)nn3)c2)cc1F	-	.	.	?	.	.
O=c1cc(-c2ccccc2)oc2ccccc12	-	-	-	-	-	?
CCOC(=O)CSc1nc2c(sc3ccccc32)c(=O)n1CCO	-	.	.	-	.	.
N#CC1=C(N)NC(SCc2ccc(F)cc2)=C(C#N)C12CCCCC2	?	?	-	23µM	-	8.2µM
CC(=O)c1cccc(NS(=O)(=O)c2cc(-c3cnc(C4CC4)o3)ccc2C)c1	?	-	-	?	-	?
CCc1cccc(Nc2c3c(nc4ncnn24)CCC3)c1	18µM	-	-	-	-	-
Cc1ccc2c(c1)C(=O)CC(c1ccc3c(c1)OCCO3)O2 (configuration not stated)	-	-	-	-	-	16µM
COc1ccc(/C=N/Nc2nc(-c3cccnc3)nc3ccccc23)cc1OC	-	-	-	-	-	-
COc1ccc(/C(N)=N/OC(=O)Cc2ccc(C)cc2)cc1OC	-	2.9µM	-	-	-	?
COCc1nc2ccccc2n1Cc1cccc(C)c1	16.4µM!	-	-	-	-	-
CCn1c(=O)c(C(=O)NCc2ccc(Cl)cc2)c(O)c2ccccc21	-	-	-	-	-	0.581µM
CC1(C)Cc2cccc(OCC(=O)NCCc3ccc(S(N)(=O)=O)cc3)c2O1	25.9µM	-	-	-	-	-
COc1ccc(-c2cccc(NS(=O)(=O)c3ccc([N+](=O)[O-])cc3)c2)nn1	13µM	-	-	-	-	-
COc1ccc2c(c1)[C@H]1[C@H](CO2)[C@H](c2ccccc2)[C@]2(C)C(=O)Nc3ccccc3C(=O)N12	?	?	-	?	-	29.1µM
O=C1/C(=C/c2cccs2)NC(=S)N1C1CC1	-	18µM	-	-	-	-
CC1CCCN(C(=O)CN2CCC(c3nc4ccc(Cl)cc4[nH]3)CC2)C1 (configuration not stated)	?	-	-	-	-	-
Cc1ccc(NC(=O)/C=C/c2ccccc2)c(Br)c1	-	.	.	-	.	.
Cc1cccc(NC(=S)NNC(=O)c2ccccc2OC(F)F)c1	16µM	-	-	?	-	?
COc1cccc(-c2csc(N3CCN(C(=S)Nc4ccc(Cl)cc4)CC3)n2)c1	23.1µM	-	-	-	-	-
O=C(Nc1nccs1)C1CCN(S(=O)(=O)c2ccccc2)CC1	-	-	-	-	-	-
COc1ccccc1-n1c(SCC(=O)Nc2ccc3c(c2)OCO3)nc2c(c1=O)SCC2	7.31µM	-	-	-	-	-
CCCn1c(NC(=O)c2ccccc2Br)nc2ccccc21	9.2µM	-	-	?	-	?
CCc1ccc(Nc2nc(N3CCOCC3)nc(N3CCOCC3)n2)cc1	-	8.2µM	-	?	-	-
O=C(CN(c1cc(C(F)(F)F)ccc1Cl)S(=O)(=O)c1ccccc1)NCCc1ccccc1	-	.	.	-	.	.
O=C(NCc1ccccc1Cl)c1ccc2oc(=O)n(Cc3ccccc3)c2c1	-	.	.	?	.	.
SMILES	KB-V1 MDR tox	SW480 rerep	Giardia kill	KB-3-1 tox	ASM inhibitor	MCF10A rereplic
CC(NC(=O)c1ccc(CS(=O)(=O)c2ccc(Cl)cc2)o1)c1ccc2c(c1)OCCO2 (configuration not stated)	10µM	-	-	-	-	?
COc1ccc(O)c(C(=O)CC(=O)c2ccncc2)c1	9.2µM	-	-	-	-	-
Cc1ccc2nc(NCc3ccccc3)c(C#N)cc2c1	-	?	-	-	-	15µM
O=C(COC(=O)c1c(Cl)cccc1Cl)Nc1ccccc1Br	18.4µM	-	-	-	-	?
Cc1ccc(-n2nnnc2-c2cnc(N3CCCC3)nc2C(F)(F)F)cc1	?	?	-	?	-	-
COc1ccccc1NC(=O)N1CCC(C(=O)c2ccc(F)cc2)CC1	20.6µM	-	-	-	-	-
CCN1CCN(CCCNC(=O)c2ccc3c(c2)N(Cc2ccc(C)cc2)CCS3)CC1	-	15µM	-	?	-	-
Cn1c(SCC(=O)NCc2ccco2)nnc1-c1cccc(NC(=O)c2ccccc2)c1	-	.	.	-	.	.
COc1cc(NC2=Nc3cccc4cccc2c34)cc(OC)c1OC	2.59µM	?	-	-	-	?
CCN1CCN(CC2COc3ccccc3O2)CC1 (configuration not stated)	-	-	-	-	-	-
Clc1ccc(CN2C3=NCCCN3c3ccccc32)cc1	-	-	-	?	-	-
COc1ccc2oc(-c3ccncc3)cc(=O)c2c1	3.7µM	-	-	?	-	-
Cc1nc2ccn(Cc3ccccc3)c(=O)c2cc1C(=O)Nc1ccc(F)cc1Cl	-	.	.	-	.	.
c1ccc2oc(NC3=NCN(C4CCCCC4)CN3)nc2c1	-	-	-	-	-	-
O=C(CN(c1ccc(Br)cc1)S(=O)(=O)c1ccc(Cl)c([N+](=O)[O-])c1)NCC1CCCO1 (configuration not stated)	?	?	-	-	-	16µM
CC(=O)Nc1sc2c(c1C(c1ccncc1)N1CCOCC1)CCCC2 (configuration not stated)	-	-	-	-	-	-
Cc1nnc(NC(=O)C2c3ccccc3Oc3ccccc32)s1	-	?	-	?	-	13µM
O=C(NCC(c1ccc(Cl)cc1)N1CCCCC1)c1ccc(F)cc1 (configuration not stated)	-	.	.	-	.	.
CC1Cc2ccccc2N1C(=O)CSc1nnc(-c2ccc(S(=O)(=O)N3CCCC3)cc2)o1 (configuration not stated)	2.1µM	-	-	-	-	-
O=C(Nc1c(C(=O)Nc2ccccc2F)oc2ccccc12)c1cc2ccccc2o1	-	.	.	-	.	.
O=C(c1ccc(CSc2nc3ccncc3n2Cc2ccc(F)cc2)cc1)N1CCCCCC1	-	.	.	-	.	.
CC1(C)Cc2c(sc(NC(=O)C(=O)N3CCCC3)c2C#N)CO1	-	-	-	-	-	-
Cc1ccc(S(=O)(=O)NCC(=O)N(CC(=O)NCC2CCCO2)Cc2ccc(Cl)cc2)cc1 (configuration not stated)	-	-	-	?	-	-
NS(=O)(=O)c1ccc(-c2ccc(/C=N/Nc3ccc(C(=O)O)cc3)o2)cc1	-	?	-	-	-	-
Cc1[nH]nc(N=CC2=C(O)CC(C)(C)CC2=O)c1-c1ccc(Cl)cc1	21µM!	?	-	-	-	18µM!
Cc1ccc(CNc2ncnc3cc(Cl)ccc23)o1	21µM	-	-	?	-	-
